The list is not random: actives were taken first. Their share in the collection is about 10%.
HP1b chromo inh: HP1-beta chromodomain-methylated histone interaction inhibition; P83916; AlphaScreen HP1-beta / biotin-H3K9me3 peptide binding; Potency, µM (doses to about 114 µM), for the others: at the top dose activity change, negative = inhibition, most hits filed as inhibitors; actives 0.56% (n = 390,000); further: nearly all actives have a fitted effect of over 70% in size
Target sequence (P83916 whole entry, looked up): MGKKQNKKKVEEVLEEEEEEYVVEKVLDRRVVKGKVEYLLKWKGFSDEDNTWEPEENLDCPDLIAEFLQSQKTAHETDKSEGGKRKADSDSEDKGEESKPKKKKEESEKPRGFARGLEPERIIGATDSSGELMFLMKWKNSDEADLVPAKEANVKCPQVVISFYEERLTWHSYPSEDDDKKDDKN
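AlphaScreen: HP1-beta (50 nM) preformed 30 min with biotin-H3(1-18)K9me3 peptide (50 nM) in PBS pH 7.4, 0.01% Tween-20. Compound added for 30 min at RT, then streptavidin donor/nickel chelate acceptor beads (10 ug/mL) for 30 min.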
G9a block: blocks human histone lysine methyltransferase G9a; Potency, µM (doses to about 102 µM), for the others: at the top dose activity, negative = inhibition, usual class: inhibitors; Q96KQ7; G9a H3K9 monomethylation, AlphaScreen, 2 h; actives 8.8% (n = 350,000); further: on the % scale 0 is the no-effect control and ±100 the full control effect; nearly all actives have a fitted effect of over 75% in size
Target sequence (Q96KQ7 913-1193 limits assumed): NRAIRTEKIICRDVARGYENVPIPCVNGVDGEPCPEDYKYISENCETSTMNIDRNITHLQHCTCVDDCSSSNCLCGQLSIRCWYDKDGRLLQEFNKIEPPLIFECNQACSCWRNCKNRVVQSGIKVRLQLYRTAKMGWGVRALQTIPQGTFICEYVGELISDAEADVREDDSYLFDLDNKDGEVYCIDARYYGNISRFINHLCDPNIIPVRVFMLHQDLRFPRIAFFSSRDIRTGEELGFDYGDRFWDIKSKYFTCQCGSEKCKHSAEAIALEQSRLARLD
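AlphaScreen read-out: biotin-H3K9 peptide (500 nM) methylation by 20 nM enzyme with 20 uM SAM, 2 h at room temperature after 15 min compound preincubation; anti-monomethyl H3K9 antibody plus donor/acceptor beads, 10 min dark.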
L3MBTL1 block: L3MBTL1 (human) inhibition | Q9Y468 | AlphaScreen L3MBTL1–H3K9me1 peptide binding | Potency, µM (highest dose often 57.1 µM), without a hit: at the highest dose activity, negative = inhibition, usual class: inhibitors | actives 0.66% (n = 230,000); further: on the % scale 0 is the no-effect control and ±100 the full control effect; nearly all actives have a fitted effect of over 60% in size
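AlphaScreen proximity signal between nickel-chelate acceptor and streptavidin donor beads (final 10 ug/mL) reports binding of 50 nM L3MBTL1 to 75 nM biotin-H3 K9me1 peptide; complex incubated with compounds 30 min at room temperature; cefsulodin titration as control.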
GLS inhibitor: blocks human kidney-isoform glutaminase activity; AID 624170; O94925; Potency, µM (doses to about 45.5 µM), without a hit: at the top dose activity change, negative = inhibition, hits mostly inhibitors; actives 0.21% (n = 410,000); GLS enzymatic activity, qHTS titration; further: on the % scale 0 is the no-effect control and ±100 the full control effect
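hKGA in 45 mM KH2PO4 pH 8.2, 0.02% Tween-20 with pin-transferred compounds; 1 mM L-glutamine (stock) plus glutamate oxidase/HRP/Amplex Red coupling added. Fluorescence read initially and after 30 min at RT.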
JMJD2A Tudor: blocks the human JMJD2A Tudor domain; O75164; AlphaScreen JMJD2A-Tudor / H3K4me3 peptide binding; Potency, µM (top dose mostly 114 µM), inactives show at the highest dose activity change, negative = inhibition, actives largely listed as inhibitors; actives 4.4% (n = 390,000); AID 504339; further: on the % scale 0 is the no-effect control and ±100 the full control effect; nearly all actives have a fitted effect of over 50% in size
BAZ2B inh: inhibitors of human BAZ2B bromodomain; Q9UIF8; actives 4.4% (n = 360,000); AlphaScreen BAZ2B-H3K14Ac peptide displacement; AID 504333; Potency, µM (titrated, usually from 114 µM), for inactives: at the highest dose activity change, negative = inhibition, actives largely listed as inhibitors; further: on the % scale 0 is the no-effect control and ±100 the full control effect; nearly all actives have a fitted effect of over 60% in size
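BAZ2B 50 nM plus b-H3(5-23)K14Ac 50 nM, PBS pH 7.4/0.01% Tween-20, 30 min RT; compound added (max 110 uM), 30 min RT; streptavidin donor/Ni-chelate acceptor beads 10 ug/mL final, 20 min dark; AlphaScreen read.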
* hit, by the source's call; ! = a repeat was not active; [ ] = remark or other dose. The call rests on the fitted dose curve; in most records, active means well fitted curve in the direction sought with a large enough effect; inconclusive means small, poorly fitted or top-dose-only effect, or another doubt; inactive means no such curve, though single readings can be large; an effect the other way counts as inactive or inconclusive. Potency means the concentration at half of the fitted maximal effect.

CN1CCC(O)(c2ccc(F)cc2)C(C(=O)c2ccc(F)cc2)C1 (stereo not drawn) was read as G9a block inconclusive and GLS inhibitor 9%.
Screening O=C(CN1CCOCC1)Nc1ccc(Br)cc1C(=O)c1ccccc1 returned HP1b chromo inh 8%, G9a block -7%[59 µM], L3MBTL1 block 7%, GLS inhibitor 0%, JMJD2A Tudor -10% and BAZ2B inh 1%.
`CCOc1ccc(Nc2c(S(=O)(=O)c3ccc(C)cc3)cnc3ccc(F)cc23)cc1` gave HP1b chromo inh 5%, G9a block 10µM*, GLS inhibitor -11%, JMJD2A Tudor -31% and BAZ2B inh -37%.
Screening CCC(=Nc1ccc(Cc2ccncc2)cc1)c1c(O)n(C)c(=O)n(C)c1=O returned HP1b chromo inh 20%, G9a block 79µM*, L3MBTL1 block -2%, GLS inhibitor 13%, JMJD2A Tudor -9% and BAZ2B inh -6%.
For CC1O[C@@H](OC2CC[C@@]3(C=O)C4CC[C@]5(C)C(C6=CC(=O)OC6)CC[C@@]5(O)C4CC[C@]3(O)C2)C(O)C(O)C1O (stereo partly drawn) the results were G9a block -30%[2.33 µM].
`CCOC(=O)c1ccccc1NC(=O)N(Cc1ccc(CC)cc1)Cc1cn[nH]c1-c1ccc(OC)cc1` gave HP1b chromo inh 64%, G9a block 8%[59 µM], GLS inhibitor -6%, JMJD2A Tudor 17% and BAZ2B inh 26%.
`Cn1c(O)c(C2=NN(C(=O)CCl)C(c3ccccc3)C2)c(=O)n(C)c1=O` (stereo not drawn) gave HP1b chromo inh 24%, G9a block 32µM*, L3MBTL1 block -4%, GLS inhibitor 8%, JMJD2A Tudor 22µM* and BAZ2B inh -38%.
C[C@@H]1O[C@@H](O[C@H]2C[C@@H](O)[C@]3(CO)[C@H]4[C@H](O)C[C@]5(C)[C@@H]([C@@H]6COC(=O)C6)CC[C@]5(O)[C@@H]4CC[C@]3(O)C2)[C@H](O)[C@H](O)[C@H]1O was read as G9a block 23%[12.7 µM].
CN1CC[C@@]2(C)c3cc(OC(=O)Nc4ccccc4)ccc3N(C)[C@@H]12 was read as G9a block 16µM*.
For C[C@@H]1C(=O)O[C@H]2C[C@@]34[C@H]5C[C@@H](C(C)(C)C)[C@]36[C@@H](OC(=O)[C@@H]6O)O[C@@]4(C(=O)O5)[C@]21O the results were HP1b chromo inh 30%, G9a block 10%, GLS inhibitor 2%, JMJD2A Tudor -3% and BAZ2B inh 8%.
`O=C1NC(=O)N(Cc2ccccc2)C(=O)/C1=C/c1cnc(-c2ccccc2)nc1` gave HP1b chromo inh -6%, G9a block 10µM*, GLS inhibitor -3%, JMJD2A Tudor 79µM* and BAZ2B inh -34%.
For C[C@]12CC[C@H]3[C@@H](CC[C@@]45O[C@@H]4C(=O)C(C#N)C[C@]35C)[C@@H]1CC[C@@H]2O (stereo partly drawn) the results were G9a block -21%[12.7 µM] and GLS inhibitor 19%.
`COc1ccc(Cn2c(=O)oc3ccccc32)cc1F` gave HP1b chromo inh 38%, G9a block 26%, GLS inhibitor -2%, JMJD2A Tudor 5% and BAZ2B inh 7%.
`CN1CCC[C@H]1c1cccnc1` gave HP1b chromo inh 24%, G9a block 14µM*!, L3MBTL1 block 11%, GLS inhibitor -3%, JMJD2A Tudor inconclusive and BAZ2B inh -5%.
Screening O=c1[nH]c(=O)n([C@H]2C[C@@H](O)[C@@H](CO)O2)cc1C=CBr returned G9a block 40%[59 µM].
CN1C(=O)N(C)C(=O)C2(Cc3cc(NC(=O)c4ccccc4)ccc3N3CCCC32)C1=O (stereo not drawn) was read as HP1b chromo inh 45%, G9a block 32µM*, GLS inhibitor -2%, JMJD2A Tudor -23% and BAZ2B inh -18%.
`CN1CCN(c2ccc([N+](=O)[O-])c(Sc3ccccn3)c2)CC1` gave HP1b chromo inh 8%, G9a block 0%, L3MBTL1 block -14%, GLS inhibitor -8%, JMJD2A Tudor -17% and BAZ2B inh -18%.
COc1cc([C@@H]2c3cc4c(c(O)c3C[C@H]3COC(=O)[C@@H]32)OCO4)cc(OC)c1OC was read as HP1b chromo inh 25% and JMJD2A Tudor -26%.
`CN1C(=O)C(=Cc2cn(CC(=O)N3CCCC3)c3ccccc23)C(=O)N(C)C1=O` gave HP1b chromo inh 5%, G9a block 28µM*, GLS inhibitor -7%, JMJD2A Tudor -16% and BAZ2B inh -21%.
O=C(COc1cc(Cl)ccc1Cl)Nc1ccc(Cl)cc1C(=O)c1ccccc1 was read as HP1b chromo inh 17%, G9a block -24%[59 µM], GLS inhibitor -6%, JMJD2A Tudor -21% and BAZ2B inh -1%.
Screening O=S(c1ccccc1)c1ccccc1 returned HP1b chromo inh 42%, GLS inhibitor -19% and JMJD2A Tudor -5%.
`Cc1ccc(CNC(=O)CCCn2c(=O)c3sccc3n(CC(=O)Nc3c(C)cccc3C)c2=O)cc1` gave HP1b chromo inh 37%, G9a block -6%[59 µM], GLS inhibitor 0%, JMJD2A Tudor -1% and BAZ2B inh -24%.
Screening O=C(O)c1[nH]c(=O)[nH]c(=O)c1F returned HP1b chromo inh -1%, G9a block 28µM*, L3MBTL1 block 17%, GLS inhibitor 24%, JMJD2A Tudor 7.1µM* and BAZ2B inh 50µM*.
Screening CC(N)Cc1c[nH]c2ccc(OCc3cccs3)cc12 (stereo not drawn) returned HP1b chromo inh -8%, G9a block 21%[59 µM], GLS inhibitor -6% and JMJD2A Tudor inconclusive.
Screening CCOC(=O)C1(CCOc2ccccc2)CCN(Cc2cccc(O)c2)CC1 returned HP1b chromo inh 19%, G9a block 18%, L3MBTL1 block -3%, GLS inhibitor 0%, JMJD2A Tudor -36% and BAZ2B inh -5%.
`COc1ccccc1NC(=O)CCn1cnc2onc(-c3ccc(F)cc3)c2c1=O` gave HP1b chromo inh 43%, G9a block 9%[59 µM], GLS inhibitor -9%, JMJD2A Tudor 1% and BAZ2B inh 6%.
`CC(C)(C)n1cccc1/C=C1\C(=O)NC(=O)N(c2ccccc2)C1=O` gave HP1b chromo inh 31%, G9a block inconclusive, L3MBTL1 block -1%, GLS inhibitor 11%, JMJD2A Tudor -24% and BAZ2B inh -10%.
`O=C(/C=C/c1ccc(Br)cc1)NC(=S)N1C[C@H]2C[C@H](C1)c1cccc(=O)n1C2` gave HP1b chromo inh 11%, G9a block 50µM*, L3MBTL1 block 8%, GLS inhibitor 2%, JMJD2A Tudor -31% and BAZ2B inh -11%.
For COc1ccc(-c2nc3ccccc3c(=O)n2-c2ccc(OC)cc2)cc1 the results were HP1b chromo inh 28%, G9a block -3%[0.501 µM], L3MBTL1 block -1%, GLS inhibitor 0%, JMJD2A Tudor -12% and BAZ2B inh -5%.
`COc1ccccc1N1CCN(Cc2ccc3c(c2)OCO3)CC1` gave HP1b chromo inh inconclusive, GLS inhibitor 3% and JMJD2A Tudor 20µM*.
C[C@]12C/C(=C/O)C(=O)C[C@@H]1CC[C@@H]1[C@@H]2CC[C@@]2(C)[C@H]1CC[C@]2(C)O was read as G9a block 18µM* and GLS inhibitor -7%.
CSc1ncc(/C=C2/C(=O)NC(=O)N(c3ccc(C(C)C)cc3)C2=O)cn1 was read as HP1b chromo inh -15%, G9a block 7.9µM*, L3MBTL1 block 4%, GLS inhibitor -13%, JMJD2A Tudor inconclusive and BAZ2B inh -12%.

Assay outcomes deposited in PubChem BioAssay by National Center for Advancing Translational Sciences (NCATS).
